Out of some 310,000 compounds screened, about 14,000 (4.5%) showed an effect of 50% or more. Effects have a minus sign here. The full list was thinned out, with strong results kept by preference.
target: human ether-à-go-go-related gene (hERG) potassium channel (human, UniProt Q12809); test: primary screen, population patch clamp on CHO cells stably expressing hERG; higher = less effect of the substance
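Also: peak tail current of the secondary pulse compared with the same well before compound.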

human ether-à-go-go-related gene (hERG) potassium channel, sequence (Q12809 whole entry, looked up): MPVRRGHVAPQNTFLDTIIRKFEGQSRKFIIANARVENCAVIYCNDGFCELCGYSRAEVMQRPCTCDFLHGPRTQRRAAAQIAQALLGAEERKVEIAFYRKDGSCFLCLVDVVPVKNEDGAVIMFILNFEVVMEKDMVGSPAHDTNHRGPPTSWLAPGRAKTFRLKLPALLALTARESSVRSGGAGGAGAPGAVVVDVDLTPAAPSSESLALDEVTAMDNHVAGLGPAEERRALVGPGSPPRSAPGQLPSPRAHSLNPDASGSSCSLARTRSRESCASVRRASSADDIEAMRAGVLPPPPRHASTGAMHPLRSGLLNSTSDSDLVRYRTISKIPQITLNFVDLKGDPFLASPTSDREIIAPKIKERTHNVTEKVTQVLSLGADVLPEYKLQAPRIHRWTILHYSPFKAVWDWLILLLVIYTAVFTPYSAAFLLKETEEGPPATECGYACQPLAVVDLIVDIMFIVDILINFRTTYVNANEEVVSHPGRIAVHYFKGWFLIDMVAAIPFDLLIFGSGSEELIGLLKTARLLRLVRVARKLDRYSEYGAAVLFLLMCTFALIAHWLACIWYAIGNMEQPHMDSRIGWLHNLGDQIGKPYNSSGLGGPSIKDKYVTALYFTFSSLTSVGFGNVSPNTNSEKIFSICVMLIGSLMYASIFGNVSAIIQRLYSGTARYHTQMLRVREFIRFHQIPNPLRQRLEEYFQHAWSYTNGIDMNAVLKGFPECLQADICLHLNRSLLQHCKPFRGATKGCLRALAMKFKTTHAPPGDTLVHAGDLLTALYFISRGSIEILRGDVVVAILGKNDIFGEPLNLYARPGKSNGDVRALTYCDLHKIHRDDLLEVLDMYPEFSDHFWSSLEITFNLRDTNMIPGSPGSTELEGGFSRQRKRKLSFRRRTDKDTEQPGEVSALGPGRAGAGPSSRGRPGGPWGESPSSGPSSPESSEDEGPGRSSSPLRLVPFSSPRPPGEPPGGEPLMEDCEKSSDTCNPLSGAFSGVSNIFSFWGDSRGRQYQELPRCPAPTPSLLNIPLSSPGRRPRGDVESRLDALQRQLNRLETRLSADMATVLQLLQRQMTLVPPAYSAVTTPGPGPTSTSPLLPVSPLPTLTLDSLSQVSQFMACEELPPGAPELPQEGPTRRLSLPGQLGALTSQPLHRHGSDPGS

Structure (SMILES) | hERG current change (%, negative = inhibition) at 10uM
CCCc1[nH]n(-c2ccc([N+](=O)[O-])cc2)c(=O)c1C=NCCc1ccc(OC)c(OC)c1 | -19.4%
COC(=O)CCc1nc2cc(Cl)ccc2n(Cc2ccccc2)c1=O | -23.1%
CCOC(=O)COc1ccc(S(=O)(=O)N2CCN(c3ccccc3)CC2)cc1 | -39%
COc1cccc(CN2CCN(CC#Cc3ccccc3)CC2CCO)c1 (stereo not shown) | -30.6%
Nn1c(SCc2ccc(Br)cc2)nnc1-c1ccccn1 | 17.5%
CCOC(=O)N1CCN(S(=O)(=O)c2ccc(C(=O)N(CCCN(C)C)c3nc4cc(OC)ccc4s3)cc2)CC1.Cl | -56.2%
CCN(CC)c1nc(C(N)=O)cc(-c2ccccc2)n1 | -0.608%
COc1cnc(-c2ccccn2)nc1N(C)C | -1.39%
OCC1(CCc2ccccc2)CCCN(CCCC(F)(F)F)C1 (stereo not shown) | -51.7%
COCc1c(C#N)c(NCc2cc(OC)c(OC)c(OC)c2)nc(C)c1[N+](=O)[O-] | -12.2%
CC(Sc1ccc(S(=O)(=O)N2CCOCC2)cn1)C(=O)Nc1ccc(Cl)cc1Cl (stereo not shown) | -56.1%
CC(NC(=O)Cn1ccsc1=N)C12CC3CC(CC(C3)C1)C2.Cl (stereo not shown) | -34.4%
CC(=O)c1c(C)[nH]c(C(=O)CN2CCN(S(=O)(=O)c3ccccc3[N+](=O)[O-])CC2)c1C | -6.62%
CCN(CC)CCN1C(=O)c2ccccc2NC1c1ccc(C)cc1 (stereo not shown) | -66.1%
CCCCn1c(SCc2nc3ccccc3s2)nc2ccccc2c1=O | -54.7%
CC(C)CCN1CCC(n2nccc2NC(=O)C2CCOC2)CC1 (stereo not shown) | 15.3%
O=C(c1ccc2oc(Cc3ccc(Cl)cc3)nc2c1)N1CC[C@H](O)C1 | 4.21%
CCOc1ccccc1N(CC)C(=O)Cn1ncc2c(=O)oc3ccccc3c21 | -26.1%
Cc1ccc2cc(CN(CCCN(C)C)C(=O)NCc3ccccc3)c(=O)[nH]c2c1C | -34.1%
O=C(Nc1ccc2c(c1)nc1n2CCCCC1)c1cc(S(=O)(=O)N2CCOCC2)ccc1Cl | -15.5%
CN(C)C1=NCCN1CCc1cccc(F)c1 | -8.41%
COc1cc(CN2CCCC(CO)(Cc3ccccc3F)C2)ccc1O (stereo not shown) | -22.5%

Structure (SMILES) | hERG current change (%, negative = inhibition) at 10uM
COc1ccc(C(=O)C2CCN(C(=O)Nc3ccc(C)cc3)CC2)cc1 | -9.82%
CCN1CCN(C(=O)CN(c2cc(OC)ccc2OC)S(C)(=O)=O)CC1 | 16.2%
Cc1cccc(NC(=O)CSCC(=O)N=c2sccn2C)c1 | -20.2%
C#CC[N+](C)(C)CCCCCCCC.[Br-] | -15.9%
Cc1ccc(C(C)C)c(OCC(O)CN2CCOCC2)c1 (stereo not shown) | -2.99%
Cc1ccc(Cn2nnnc2CN2CCC(O)(c3ccccc3F)CC2)cc1 | -21.5%
COc1cc(OC)cc(-c2cc3nc4c(c(N5CCN(c6ncccn6)CC5)n3n2)CCCC4)c1 | 4.89%
Cl.c1ccc2c(N3CCNCC3)cccc2c1 | 10.9%
Cc1ccc(N2CCN(C(=O)c3ccccc3F)CC2)c(C)c1 | -8.81%
Cc1cc(C)n(-c2nncn2/N=C/c2ccccc2F)n1 | 3.06%
COc1cc(C)c(Cl)c(C)c1S(=O)(=O)NC1CC(C)(C)NC(C)(C)C1 | 7.91%
CCS(=O)(=O)Nc1ccc(C2=NN(S(=O)(=O)c3ccc(F)cc3)C(c3ccco3)C2)cc1 (stereo not shown) | -38.8%
O=C(O)C(=O)O.c1ccc(COc2ccc(OCCCCN3CCCCC3)cc2)cc1 | -70.5%
COc1ccccc1NC(=O)CSc1nnc(-c2ccoc2C)n1CCc1ccccc1 | -64.8%
CCOC(=O)c1c(C)n(C)c2ccc(O)c(CN(CC)CC)c12.Cl | -20%
CCc1nc(C)c(C(=O)N2CCCC(C(=O)Nc3cccc(-c4cccc(C)c4)c3)C2)o1 (stereo not shown) | -42.5%
Cc1cccc(NC(=O)CC2NCCNC2=O)c1 (stereo not shown) | 8.94%
O=c1[nH]cnc2c1cnn2Cc1ccccc1Cl | 11.7%
CCN(CC)C(=O)c1cccc(-c2ccc(OC)cc2)c1 | -17%
Cc1cccn2c(=O)c3cc(C(=O)N(C)C)n(C)c3nc12 | 2.7%
COc1ccc(CN2C=C3C(=O)C(C)(OC(=O)C4CCCC4)C(=O)C=C3C=C2c2ccsc2)cc1 (stereo not shown) | -64.4%
O=S(=O)(NCC(c1cccnc1)N1CCOCC1)c1cccs1 (stereo not shown) | -10.9%

Structure (SMILES) | hERG current change (%, negative = inhibition) at 10uM
CCOC(=O)C1=C(COc2ccc(F)cc2Cl)NC(=O)NC1c1cc(C)ccc1C (stereo not shown) | 10.6%
O=C(NCc1ccco1)c1cccc(S(=O)(=O)N2CCOCC2)c1 | -4.97%
Cc1cccc(NC(=O)c2cccc(S(=O)(=O)N(C)c3ccccc3)c2)n1 | -28.7%
COCCCNC(=O)CCc1nc2cccnc2n1Cc1ccccc1 | -29.8%
CCOC(=O)N1CCN(CCC(=O)Nc2ccc(OC)cc2)CC1 | -1.76%
Cn1c(=O)c2c(SCc3ccccn3)nc(C3CC3)nc2n(C)c1=O | 6.51%
CC12CCC(C(=O)Nc3ccccc3)(C/C1=N\O)C2(C)C (stereo not shown) | 10.9%
CCCN1C(=O)CC(C(=O)OC)=C1C | 12.9%
COc1ccc(S(=O)(=O)N2CCN(C)CC2)cc1C | 7.28%
O=C(Cc1ccc(F)cc1)N1CCN(c2ccc(F)cc2)CC1 | 0.483%
CCCCOc1ccc(C(O)(CCN2CCOCC2)c2ccccc2)cc1.Cl (stereo not shown) | -21.7%
CC(=O)n1cc([C@@H]2C=C(C(=O)N3CCN(Cc4ccc5c(c4)OCO5)CC3)O[C@H](OCc3ccc(CO)cc3)C2)c2ccccc21 | -17.5%
O=C(c1ccc(Br)s1)N1CCCC1 | -5.86%
CCOc1ccc(/C=N/Nc2cc(C)nc(N3CCOCC3)n2)cc1 | 3.47%
O=C(C1CCCN1S(=O)(=O)c1cccc2cccnc12)N1CCc2ccccc21 (stereo not shown) | -31.7%
COC(=O)c1sccc1NC(=O)c1c(F)c(F)c(F)c(F)c1F | 27%
CC1CCN(c2ccc(C(=O)Nc3ccc4c(c3)OCO4)cc2[N+](=O)[O-])CC1 | 7.17%
O=C(CSC1=Nc2ccccc2C2=NC(c3ccccc3)C(=O)N12)NC1CCCCC1 (stereo not shown) | -20.1%
O=C(NCCCN1CCOCC1)/C(=C/c1ccco1)NC(=O)c1ccccc1 | 1.44%
CCOC(=O)c1ccc(-c2ccc3[nH]c4ccccc4c(=O)c3c2)cc1F | 13%
O=C(c1ccco1)N1N=C(c2cccs2)CC1c1cc([N+](=O)[O-])ccc1O (stereo not shown) | 7.51%
OCC1(CCc2ccccc2)CCCN(CCCc2ccccc2)C1 (stereo not shown) | -70.9%

Structure (SMILES) | hERG current change (%, negative = inhibition) at 10uM
COc1ccc(CC(=O)NCC2CCCN(Cc3cccc(C(F)(F)F)c3)C2)cc1 (stereo not shown) | -28%
COC(=O)c1cc2sc(Cl)cc2n1CC(=O)N1CCCc2ccccc21 | -1.75%
COc1cc(/C=N/NC(=O)c2ccc(Cn3cc([N+](=O)[O-])cn3)o2)cc(Br)c1O | -77.5%
O=[N+]([O-])c1ccc(OCC(O)CN2CCN(c3ccccc3F)CC2)cc1 (stereo not shown) | -75.3%
O=C(c1cccs1)N1CCN=C1SCc1ccccc1 | 7.77%
COC(=O)C1=C(c2ccc(OC)c(OC)c2)C[C@@H]2CC[C@H]1N2C(=O)N1CCC(C)CC1 | 5.39%
Cn1c(N)c(C(=O)CNC2CCCCC2)c(=O)n(C)c1=O | 5.61%
Cc1nonc1CC(=O)N1CCCC(C(=O)c2ccc(Cl)cc2)C1 (stereo not shown) | -8.66%
COc1cccc(NC(=O)CN(C)CC(=O)c2c(N)n(Cc3ccccc3)c(=O)n(C)c2=O)c1 | -8.12%
O=c1cc(CN2CCN(Cc3ccccc3)CC2)c2ccc(O)cc2o1 | -76.8%
Cc1cc2c(cc1S(=O)(=O)CCC(=O)N(C)Cc1ccccc1)OCC(=O)N2 | -35%
Cc1cc2nc(C3CCN(CC4COc5ccccc5O4)CC3)[nH]c2cc1C (stereo not shown) | -73.9%
CCOC(=O)c1cnc2ccc(Cl)cc2c1NCCN(C)C | -22.8%
COc1ccccc1Nc1nc(NCCO)nc(N)c1[N+](=O)[O-] | 2.88%
COc1ccc(N2CCC(CNC(=O)Nc3cccc(OC)c3)C2)cc1 (stereo not shown) | -15.7%
CCOc1ccc2c(c1)-c1c(ssc1=S)C(C)(C)N2C | -3.7%
O=C(CN1CCN(S(=O)(=O)c2ccc(F)c(F)c2)CC1)Nc1ccccc1C(=O)NC1CC1 | -72.3%
CC(O)CNc1nc2sc3c(c2c(=O)n1CCc1ccccc1)CCCCC3 (stereo not shown) | 13.1%
CCC(c1nnnn1C1CCCCC1)N1CCN(C(=O)c2ccco2)CC1.Cl (stereo not shown) | -11.4%

Source: paper PMC4336329 (PLoS ONE, 2015)
